{"source": "the supplement of paper PMC12282887", "assay_in_all_cases": "promoter activity interaction Z-score (Lux/OD deviation from empty-vector control); higher = stronger promoter induction by the compound", "key": {"[1]": {"tested_on": "E. coli BW25113 acrABp lux reporter", "in_short": "(§1)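 E. coli BW25113, as wild type or one of three single-gene deletion strains, carried low-copy luxCDABE promoter reporters and grew in 40 µl LB Lennox in 384-well plates at 37°C, with OD600 and luminescence read every 30 min for 12 h. Each compound was run at four 1:2 dilutions in biological duplicates, integration spanned 0–8 h for wild type and 1–9 h for deletion strains, and wells under 10% of the median growth value were dropped. The score is the Z-transformed residual of growth-normalised luminescence fitted against a control.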"}, "[2]": {"tested_on": "E. coli BW25113 marRABp lux reporter", "in_short": "as §1"}, "[3]": {"tested_on": "E. coli BW25113 micFp lux reporter", "in_short": "as §1"}, "[4]": {"tested_on": "E. coli BW25113 ompFp lux reporter", "in_short": "as §1"}, "[5]": {"settings": "35.6 µg/ml, genetic background: wild type"}, "[6]": {"settings": "35.6 µg/ml, genetic background: ΔmarA"}, "[7]": {"settings": "35.6 µg/ml, genetic background: Δrob"}, "[8]": {"settings": "35.6 µg/ml, genetic background: ΔsoxS"}, "[9]": {"settings": "71.1 µg/ml, genetic background: wild type"}, "[10]": {"settings": "71.1 µg/ml, genetic background: ΔmarA"}, "[11]": {"settings": "71.1 µg/ml, genetic background: Δrob"}, "[12]": {"settings": "71.1 µg/ml, genetic background: ΔsoxS"}, "[13]": {"settings": "142.3 µg/ml, genetic background: wild type"}, "[14]": {"settings": "142.3 µg/ml, genetic background: ΔmarA"}, "[15]": {"settings": "142.3 µg/ml, genetic background: Δrob"}, "[16]": {"settings": "142.3 µg/ml, genetic background: ΔsoxS"}, "[17]": {"settings": "284.5 µg/ml, genetic background: wild type"}, "[18]": {"settings": "284.5 µg/ml, genetic background: ΔmarA"}, "[19]": {"settings": "284.5 µg/ml, genetic background: Δrob"}, "[20]": {"settings": "284.5 µg/ml, genetic background: ΔsoxS"}}, "note": "± gives the standard deviation of the averaged measurements.", "data": [{"smiles": "CC[C@H](C)[C@H](N)C1=N[C@H](C(=O)N[C@@H](CC(C)C)C(=O)N[C@H](CCC(=O)O)C(=O)N[C@H](C(=O)N[C@H]2CCCCNC(=O)[C@H](CC(N)=O)NC(=O)[C@@H](CC(=O)O)NC(=O)[C@H](Cc3cnc[nH]3)NC(=O)[C@@H](Cc3ccccc3)NC(=O)[C@H]([C@@H](C)CC)NC(=O)[C@@H](CCCN)NC2=O)[C@@H](C)CC)CS1", "note": "[Bacitracin]", "values": [{"measurement": "promoter activity interaction Z-score", "setting": "[1]; [5]", "result": "0.238 ± 0.011"}, {"measurement": "promoter activity interaction Z-score", "setting": "[1]; [6]", "result": "0.0967 ± 0.69"}, {"measurement": "promoter activity interaction Z-score", "setting": "[1]; [7]", "result": "0.103 ± 0.11"}, {"measurement": "promoter activity interaction Z-score", "setting": "[1]; [8]", "result": "-0.486 ± 0.28"}, {"measurement": "promoter activity interaction Z-score", "setting": "[1]; [9]", "result": "-0.189 ± 0.25"}, {"measurement": "promoter activity interaction Z-score", "setting": "[1]; [10]", "result": "-0.152 ± 0.45"}, {"measurement": "promoter activity interaction Z-score", "setting": "[1]; [11]", "result": "-0.3 ± 0.21"}, {"measurement": "promoter activity interaction Z-score", "setting": "[1]; [12]", "result": "-0.354 ± 0.56"}, {"measurement": "promoter activity interaction Z-score", "setting": "[1]; [13]", "result": "-0.563 ± 0.27"}, {"measurement": "promoter activity interaction Z-score", "setting": "[1]; [14]", "result": "0.111 ± 0.27"}, {"measurement": "promoter activity interaction Z-score", "setting": "[1]; [15]", "result": "-0.64 ± 0.089"}, {"measurement": "promoter activity interaction Z-score", "setting": "[1]; [16]", "result": "-0.484 ± 0.29"}, {"measurement": "promoter activity interaction Z-score", "setting": "[1]; [17]", "result": "-0.416 ± 0.21"}, {"measurement": "promoter activity interaction Z-score", "setting": "[1]; [18]", "result": "-0.491 ± 0.073"}, {"measurement": "promoter activity interaction Z-score", "setting": "[1]; [19]", "result": "-0.296 ± 0.36"}, {"measurement": "promoter activity interaction Z-score", "setting": "[1]; [20]", "result": "0.474 ± 0.51"}, {"measurement": "promoter activity interaction Z-score", "setting": "[2]; [5]", "result": "0.278 ± 0.2"}, {"measurement": "promoter activity interaction Z-score", "setting": "[2]; [6]", "result": "0.153 ± 0.22"}, {"measurement": "promoter activity interaction Z-score", "setting": "[2]; [7]", "result": "-0.0986 ± 0.2"}, {"measurement": "promoter activity interaction Z-score", "setting": "[2]; [8]", "result": "-0.193 ± 0.086"}, {"measurement": "promoter activity interaction Z-score", "setting": "[2]; [9]", "result": "-0.0216 ± 0.19"}, {"measurement": "promoter activity interaction Z-score", "setting": "[2]; [10]", "result": "-0.262 ± 0.16"}, {"measurement": "promoter activity interaction Z-score", "setting": "[2]; [11]", "result": "-0.251 ± 0.062"}, {"measurement": "promoter activity interaction Z-score", "setting": "[2]; [12]", "result": "-0.169 ± 0.029"}, {"measurement": "promoter activity interaction Z-score", "setting": "[2]; [13]", "result": "-0.588 ± 0.2"}, {"measurement": "promoter activity interaction Z-score", "setting": "[2]; [14]", "result": "-0.5787 ± 0.0025"}, {"measurement": "promoter activity interaction Z-score", "setting": "[2]; [15]", "result": "-0.542 ± 0.048"}, {"measurement": "promoter activity interaction Z-score", "setting": "[2]; [16]", "result": "-0.36 ± 0.085"}, {"measurement": "promoter activity interaction Z-score", "setting": "[2]; [17]", "result": "0.158 ± 0.24"}, {"measurement": "promoter activity interaction Z-score", "setting": "[2]; [18]", "result": "0.0811 ± 0.011"}, {"measurement": "promoter activity interaction Z-score", "setting": "[2]; [19]", "result": "-0.159 ± 0.29"}, {"measurement": "promoter activity interaction Z-score", "setting": "[2]; [20]", "result": "0.576 ± 0.23"}, {"measurement": "promoter activity interaction Z-score", "setting": "[3]; [5]", "result": "-0.0989 ± 0.035"}, {"measurement": "promoter activity interaction Z-score", "setting": "[3]; [6]", "result": "-0.0164 ± 0.05"}, {"measurement": "promoter activity interaction Z-score", "setting": "[3]; [7]", "result": "0.0475 ± 0.15"}, {"measurement": "promoter activity interaction Z-score", "setting": "[3]; [8]", "result": "-0.478 ± 0.18"}, {"measurement": "promoter activity interaction Z-score", "setting": "[3]; [9]", "result": "-0.268 ± 0.032"}, {"measurement": "promoter activity interaction Z-score", "setting": "[3]; [10]", "result": "-0.0396 ± 0.049"}, {"measurement": "promoter activity interaction Z-score", "setting": "[3]; [11]", "result": "-0.239 ± 0.028"}, {"measurement": "promoter activity interaction Z-score", "setting": "[3]; [12]", "result": "-0.278 ± 0.083"}, {"measurement": "promoter activity interaction Z-score", "setting": "[3]; [13]", "result": "-0.506 ± 0.083"}, {"measurement": "promoter activity interaction Z-score", "setting": "[3]; [14]", "result": "-0.139 ± 0.089"}, {"measurement": "promoter activity interaction Z-score", "setting": "[3]; [15]", "result": "-0.177 ± 0.087"}, {"measurement": "promoter activity interaction Z-score", "setting": "[3]; [16]", "result": "-0.0874 ± 0.23"}, {"measurement": "promoter activity interaction Z-score", "setting": "[3]; [17]", "result": "0.124 ± 0.091"}, {"measurement": "promoter activity interaction Z-score", "setting": "[3]; [18]", "result": "-0.167 ± 0.014"}, {"measurement": "promoter activity interaction Z-score", "setting": "[3]; [19]", "result": "-0.188 ± 0.095"}, {"measurement": "promoter activity interaction Z-score", "setting": "[3]; [20]", "result": "0.2 ± 0.17"}, {"measurement": "promoter activity interaction Z-score", "setting": "[4]; [5]", "result": "0.637 ± 0.23"}, {"measurement": "promoter activity interaction Z-score", "setting": "[4]; [6]", "result": "0.358 ± 0.11"}, {"measurement": "promoter activity interaction Z-score", "setting": "[4]; [7]", "result": "0.253 ± 0.87"}, {"measurement": "promoter activity interaction Z-score", "setting": "[4]; [8]", "result": "-0.738 ± 0.32"}, {"measurement": "promoter activity interaction Z-score", "setting": "[4]; [9]", "result": "0.389 ± 0.42"}, {"measurement": "promoter activity interaction Z-score", "setting": "[4]; [10]", "result": "0.103 ± 0.39"}, {"measurement": "promoter activity interaction Z-score", "setting": "[4]; [11]", "result": "-0.153 ± 0.32"}, {"measurement": "promoter activity interaction Z-score", "setting": "[4]; [12]", "result": "-0.256 ± 0.011"}]}]}
